Data on 95 compounds can be found in PubChem BioAssay AID1063 (University of Pittsburgh Molecular Library Screening Center, 2008).

Out of some 200,000 compounds screened, about 18,000 (9%) were called active. Rule as the data show it: active = inhibition above about 50%; inactive = the rest. The entries come from a sample that favours actives as a whole.

This experiment is described as follows: antileishmanial activity against promastigotes – primary screen (AID 1063).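 Also: promastigotes grown with compound for 44 hours at 28 °C.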 The following applies: Leishmania major promastigotes, resazurin fluorescence viability; at 10 µM; hits give high values.
As for `NC(=O)COC(=O)c1cc(S(=O)(=O)N2CCN(c3ccccc3)CC2)ccc1Cl`, the inhibition is -1.75% (inactive).

For `CC1CCCC(C)N1CCCNC(=O)c1cc2c(=O)n(C)c3ccccc3c2n1C` (stereo not given), the inhibition is 8.51% (inactive).

As to `CN(C)C(=O)c1nc2ccc(Cl)cn2c1CN1CCN(c2ncccn2)CC1`, the inhibition is 7.72% (inactive).

Consider `CCN(CC(=O)NCc1cccs1)S(=O)(=O)c1ccc(NC(C)=O)cc1`, for which the inhibition is -3.41% (inactive).

With `COc1ccc(CCn2c(=N)c(C(=O)NCc3ccco3)cc3c(=O)n4cccc(C)c4nc32)cc1`, the inhibition is 67.1% (active).

As for `CCN(C(=O)Cc1nc(N)n[nH]1)C1(C(=O)Nc2ccccc2)CCCCC1`, the inhibition is -8.2% (inactive).

For the compound `CCOc1cccc2c1OC1(CCCCC1)N1N=C(c3cccnc3)CC21` (stereo not given), the inhibition was 57.3% (active).

For `CCOC(=O)c1ccccc1NC(=S)N1CCC(C(N)=O)CC1`, the inhibition was 4.08% (inactive).

On to `O=C(c1ccc(-c2ccccc2)cc1)C1CCCN(C(=O)c2cncs2)C1` (stereo not given), for which the inhibition is 58.5% (active).

Take `CC(=O)c1sc(NC(=O)C2=NN(c3ccccc3)C(=O)CC2)nc1C`: the inhibition was 2.95% (inactive).

As for `Cc1nc(NC(=O)c2cccc(Cl)c2)sc1-c1csc(Nc2cccc(Cl)c2)n1`, the inhibition was 6.25% (inactive).

Regarding `CCC1(CC)NC(=O)N(CC(=O)OCC(=O)NC(=O)c2ccccc2)C1=O`, the inhibition was 10.3% (inactive).

On to `C/C(=N\Nc1nc(Nc2ccccc2)nc(N2CCOCC2)n1)c1cccs1`, for which the inhibition was 5.71% (inactive).

With `COC(=O)c1cc2c(ccn2C)n1C`, the inhibition was -2.26% (inactive).

In the case of `COc1ccc(NC(=O)/C(Cl)=C(/Cl)S(=O)Cc2ccc(C)cc2)cn1` (stereo not given), the inhibition was 101% (active).

Take `COCCn1c(C)cc(C2=NNC(=Nc3ccc(F)cc3)SC2)c1C`: the inhibition was -1.36% (inactive).

For the compound `CCCCCCCCC(=O)NCCOc1ccccc1`, the inhibition is -9.39% (inactive).

For the compound `O=C(CCc1ccccc1)Nc1nn[nH]n1`, the inhibition is -3.55% (inactive).

Turning to `Brc1ccc(CSc2ccc(-c3ccco3)nn2)cc1`, the inhibition is 2% (inactive).

Regarding `Cc1ncoc1C(=O)NCCC(c1ccccc1)c1ccccc1`, the inhibition was 1.37% (inactive).

For the compound `OCCC#Cc1ccc(CN2CCN(Cc3ccsc3)C(CCO)C2)cc1` (stereo not given), the inhibition was -0.59% (inactive).

Take `O=C(Oc1ccc([N+](=O)[O-])cc1)c1ccc(Cl)c(S(=O)(=O)N2CCCCC2)c1`: the inhibition is 56.8% (active).

On to `CC(NC(=O)c1ccc(N2CCNCC2)c([N+](=O)[O-])c1)C12CC3CC(CC(C3)C1)C2` (stereo not given), for which the inhibition is 7.22% (inactive).

In the case of `O=C(NCCN1CCOCC1)c1c(F)c(F)c(F)c(F)c1F`, the inhibition was -4.01% (inactive).

Consider `CC(C)(C)c1ccc(/C=C2\SC(=O)N=C2N)cc1`, for which the inhibition was 33.6% (inactive).

In the case of `O=S1(=O)CCC(NC(=S)SCc2ccccc2Br)C1` (stereo not given), the inhibition was 89.6% (active).

In the case of `Cc1nc2sc3c(c2c(=O)n1NC(=O)CCl)CCCC3`, the inhibition is -0.99% (inactive).

Regarding `O=S1(=O)CC/C(=N\Nc2ccc(F)cc2)c2ccsc21`, the inhibition was -11.7% (inactive).

On to `Cc1ccc(NC(=O)C(=O)NCc2ccco2)c(C)c1`, for which the inhibition was -8.28% (inactive).

With `C=CCn1c(SCn2nnc3ccccc3c2=O)nnc1-c1ccc(Cl)cc1`, the inhibition is 1.86% (inactive).

Take `COc1ccccc1NC(=O)c1cc(Cl)nnc1Cl`: the inhibition was 15.6% (inactive).

`O=C(CSc1c2c(nc3ccc(Cl)cc13)CCCC2)NCc1ccco1`: the inhibition was 39.9% (inactive).

`CCOc1ccc(CN2CCCN(C)CC2)cc1`: the inhibition is 54.1% (active).

`Cn1c(C(=O)NCCN2CCc3ccccc3C2)cc2c(=O)[nH]c3ccccc3c21`: the inhibition is 11.6% (inactive).

Regarding `Cc1cccc(N(C(=O)Cc2cccs2)C(C(=O)NC2CCCC2)c2ccsc2)c1` (stereo not given), the inhibition is 3.72% (inactive).

Take `CC(=O)c1cc(-c2ccccc2)n(CC(=O)NC2CCCCC2)c1C`: the inhibition was -2.4% (inactive).

As to `CC(C)C(c1nnnn1C(C)(C)C)N1CCN(Cc2cccnc2)CC1` (stereo not given), the inhibition is -1.86% (inactive).

On to `O=C(c1ccccc1)N1CCN(C(=O)N2CCCCC2)CC1`, for which the inhibition was 27.4% (inactive).

With `COc1cccc(NC(=S)N(Cc2ccc(C)cc2)Cc2ccccn2)c1`, the inhibition is 94.4% (active).

Regarding `COc1ccc(OC)c(C(c2nnnn2C(C)(C)C)N2CCc3ccccc3C2)c1` (stereo not given), the inhibition is 88.9% (active).

For `N#Cc1ccc(N2Cc3ccccc3/C2=N/C(=O)Nc2ccc(Cl)cc2)cc1`, the inhibition is 71.6% (active).

As to `COC(=O)Cc1c(O)ccn(Cc2cccc(C(F)(F)F)c2)c1=O`, the inhibition is -15.9% (inactive).

Turning to `COc1ccc(Cn2c(=O)cc(C)[nH]c2=S)cc1`, the inhibition is -4.72% (inactive).

Regarding `C=CCN(CC=C)CCOc1ccccc1[N+](=O)[O-]`, the inhibition was 12.2% (inactive).

Take `CC(=O)C1C(c2cccc(Oc3ccccc3)c2)NC(=O)NC1(O)C(F)(F)F` (stereo not given): the inhibition was -1.39% (inactive).

With `COc1ccc(-c2nc(N)sc2C2(O)C(=O)Nc3c(Br)cc(F)cc32)cc1OC` (stereo not given), the inhibition was -2.63% (inactive).

Turning to `O=C(CCCCn1c(=O)[nH]c2ccccc2c1=O)NCc1ccc2c(c1)OCO2`, the inhibition is 4.03% (inactive).

Regarding `CCCNCc1cc(OCC)c(OCC(=O)Nc2ccccc2)cc1Br`, the inhibition is 33.5% (inactive).

Regarding `CC(C)(C)c1nc(NCC2CCCO2)c2nnn(Cc3ccccc3)c2n1` (stereo not given), the inhibition was 2.46% (inactive).

`CCCCCC1CCC(c2nnc(SCC(C)=O)o2)CC1` (stereo not given): the inhibition was -9.46% (inactive).

With `O=C(CO/N=C/c1ccccc1OC(F)F)NC1CCCC1`, the inhibition is 9.48% (inactive).

Turning to `COc1ccccc1CC(=O)Nc1ccc([N+](=O)[O-])cc1OC`, the inhibition was -0.93% (inactive).

In the case of `Cc1ccc(C(=O)NC(=S)Nc2ccc(N3CCOCC3)cc2)cc1`, the inhibition is -0.73% (inactive).

Regarding `COc1ccc(NC(=O)C(=O)NCC(=O)Nc2cccc(C(F)(F)F)c2)cc1`, the inhibition was -4.66% (inactive).

As for `COc1ccc(Cc2n[nH]c(=S)n2NC(=O)Nc2ccc(C)cc2)cc1`, the inhibition is -2.58% (inactive).

Consider `Cc1cc(C)cc(NC(=S)NCCCN2CCOCC2)c1`, for which the inhibition was 11.8% (inactive).

In the case of `CC(=O)N/N=C(\C)c1ccc(Br)cc1Br`, the inhibition is -4.52% (inactive).

As to `Cc1ccc(SCCC(=O)Nc2cc(C)on2)cc1`, the inhibition was -6.06% (inactive).

For the compound `CN(CCc1ccccn1)C(=O)CCC1CCCN(Cc2ccccc2OC(F)F)C1` (stereo not given), the inhibition is 67.9% (active).

In the case of `O=C(NCCCCCCNC(=O)NCc1ccco1)NCc1ccco1`, the inhibition is -3.59% (inactive).

With `O=C(COC(=O)c1ccccc1F)Nc1cc(S(=O)(=O)N2CCOCC2)ccc1N1CCCC1`, the inhibition was 5.17% (inactive).

With `COc1ccc(F)c(-c2nc(CN3CCC(c4ccccc4)CC3)c(C)o2)c1`, the inhibition is 48.2% (inactive).

For `CCOC(=O)c1ccccc1NS(=O)(=O)c1ccc(OC)cc1`, the inhibition is 2.32% (inactive).

In the case of `O=C(Nc1ccc(S(=O)(=O)N2CCc3ccccc3C2)cc1)c1ccccc1`, the inhibition was -4.05% (inactive).

Take `CCOC(=O)c1oc2c(CN3CCN(CCO)CC3)c(O)c(CC)cc2c(=O)c1-c1nc2ccccc2s1`: the inhibition is -5.26% (inactive).

As for `Cc1nnc(SCc2ccc(C(=O)c3ccc(Cl)cc3)o2)n1-c1ccccc1`, the inhibition was 98.6% (active).

On to `O=C(CSc1ccc(-c2cccs2)nn1)Nc1ccccc1F`, for which the inhibition was 10.6% (inactive).

As to `COCCN(CCOC)S(=O)(=O)c1ccc(/C(O)=C(\C#N)c2nc3ccccc3[nH]2)cc1`, the inhibition was 1.17% (inactive).

Consider `CCOC(=O)CNC(=O)CSc1ccc2nnc(-c3cccnc3)n2n1`, for which the inhibition is 4.24% (inactive).

Regarding `COc1cccc(NC(=S)NCCCN2CCOCC2)c1`, the inhibition was 1.1% (inactive).

Take `COc1ccc(C)cc1NC(=O)NCc1ccccn1`: the inhibition is -9.22% (inactive).

For the compound `COc1ccc(CCC(=O)OCC(=O)Nc2ccc(C)c(S(=O)(=O)N(C)C)c2)cc1`, the inhibition is -10.7% (inactive).

On to `O=[N+]([O-])c1cc(Br)c(O)c(/C=N/Nc2nc3ccccc3s2)c1`, for which the inhibition is -6.02% (inactive).

As for `CC(C)(C)c1ccc(C(=O)NCCC(=O)NCc2ccco2)cc1`, the inhibition was -5.5% (inactive).

For `CC(C)N1CCC(NC(=O)Nc2ccccc2)CC1`, the inhibition is -2.35% (inactive).

Take `O=C(CSc1nnc(-c2cccs2)n1-c1ccccc1)NCc1ccco1`: the inhibition is 7.53% (inactive).

On to `Cc1cc(C)c2nc(SCCC#N)nc(C)c2c1`, for which the inhibition was 5.11% (inactive).

In the case of `O=C(O)/C=C\C(=O)Nc1ccc(OCc2ccccc2)cc1`, the inhibition was -4.77% (inactive).

With `Cc1cc(C)cc(NC(=O)CSc2ccccc2)c1`, the inhibition was 1.71% (inactive).

As for `O=C(O)COc1ccc(/C=N/O)cc1Br`, the inhibition is -4.34% (inactive).

For `C=CCn1cc(C(=O)NCc2ccc(Cl)cc2)c(=O)c2cc(S(=O)(=O)N(CC)CC)ccc21`, the inhibition is 13.9% (inactive).

`Cc1cc(OC(=O)c2ccccc2Cl)ccc1N1C(=O)CCC1=O`: the inhibition was -6.74% (inactive).

As for `Cc1cc(=O)[nH]c(N/N=C/c2c(C)nn(-c3ccccc3Cl)c2Cl)n1`, the inhibition was -2.53% (inactive).

`COc1ccc(-n2cnc3cc(NCc4ccco4)ccc32)cc1`: the inhibition was 90.2% (active).

For the compound `CCCCN(CC)CCCNC(=O)CS(=O)(=O)Cc1nc(-c2cccc(OC)c2)oc1C`, the inhibition was 72.4% (active).

As for `NC(N)=N/N=C/c1ccc(Cl)c([N+](=O)[O-])c1`, the inhibition was 100% (active).

Turning to `CC(=O)NC(Cc1ccccc1)C(=O)NC1CCN(c2ncccc2[N+](=O)[O-])CC1` (stereo not given), the inhibition was 57.3% (active).

Take `COc1ccc2[nH]c(C)c(CCN(Cc3cccs3)C(=S)Nc3ccccc3OC)c2c1`: the inhibition was 66.1% (active).

As to `CNC(=S)N/N=C/c1ccc(OCc2ccccc2)c(Br)c1`, the inhibition was 1.78% (inactive).

As for `C=CCC(CC=C)(C(N)=O)c1ccccc1`, the inhibition is 2.87% (inactive).

Consider `Cc1cc(/C=C(/C#N)C(=O)Nc2ccc(Cl)cc2)c(C)n1-c1cccnc1`, for which the inhibition was 56.9% (active).

For the compound `CCc1ccc2c(c1)C1(NN=C(c3ccccc3)S1)C(=O)N2` (stereo not given), the inhibition is 99.1% (active).

Consider `Cc1ccc(NC(=O)C(=O)NCC2CCN(C(=O)c3cccc([N+](=O)[O-])c3)CC2)cc1`, for which the inhibition is 23% (inactive).

Consider `Cc1noc(COc2ccccc2OCC(O)CNC(C)(C)C)n1` (stereo not given), for which the inhibition is 5.97% (inactive).

On to `O=C(c1ccc(OC2CCN(Cc3ccccn3)CC2)cc1)N1CCCCCC1`, for which the inhibition was 39.9% (inactive).
